# Reference: PubChem BioAssay (NCATS)
# Inconclusive results are not listed. A call without a number means that no potency is given here. The source made the active and inactive calls. Calls follow the shape of the dose curve; as a rule, active = well fitted inhibition curve with a large enough effect; inconclusive = small, poorly fitted or top-dose-only effect; inactive = flat fitted curve, though single readings scatter.
# Test system: MCC-26
# Assay: qHTS assay to identify novel small-molecules to repurpose for Merkel cell carcinoma treatment (AID 1296009); also: nearly all actives have a fitted effect of over 60% in size
# Settings: MCC and control cell lines, CellTiter-Glo viability, 72 h; series mostly up to 46 µM
# Source text: MCC is a rare and aggressive neuroendocrine skin cancer with limited treatment options. Approximately 80% of MCCs have the Merkel cell polyomavirus (MCPyV) DNA integrated into the host genome (virus-positive: VP-MCC) and viral oncogenes drive oncogenesis. The remaining MCCs are virus-negative (VN-MCC) and are caused by UV mutagenesis. To identify novel treatments for VP-MCC and/or VN-MCC we screened three VP-MCC cell lines (WAGA, MKL-1, MKL-2), three VN-MCC cell lines (MCC-13, MCC-26, UISO), and four immortalized, non-transformed control cell lines (HaCaT, HEK293T, CRL7250, NIH-3T3) against ~2,400 compounds in the NCGC Pharmaceutical Collection (NPC) and ~1,900 compounds in the Mechanism Interrogation PlatE (MiPE). Using cell viability as a readout (CellTiter-Glo assay) we found both overlapping and distinct drugs that can be repurposed for the treatment of VP-MCC and VN-MCC.
# A high-throughput screen was conducted in 1536-well white flat bottom plates (Corning) on a Kalypsys robotic system. Cell lines WAGA, MKL-1, MKL-2, MCC-13, MCC-26, UISO, HaCaT, HEK293T, CRL7250, and NIH-3T3 were screened against 2 small molecule annotated drug libraries NPC and MIPE in dose response (8 and 11 pt. respectively) measuring cell viability after 72 hours of incubation. […] A 1,536 pintool (Kalypsys) was used to transfer 23 nL of compound in DMSO to the 1,536-well assay plates. After 72 hr incubation at 37 degree celsius, 2.5 uL of CellTiter-Glo (Promega) was dispensed into each well using a BiorapTR. Plates were incubated at room temperature for 10 min, transferred to a ViewLux (PerkinElmer) and the luminescence was recorded using an exposure time of 2 seconds. Relative luminescence units (RLUs) were normalized to in-plate controls (no cells as a positive (cytotoxicity) control, DMSO as negative control) and the normalized data was processed using NCATS in-house software.
# Potency is read from the fitted curve at half-maximal effect.
row,SMILES,Potency
1,Cc1ccc2c(n1)Oc1ccc(C(C)C(=O)OCC(=O)N(C)C)cc1C2 (stereo not given),inactive
2,O=C(Nc1ccc(C(=O)O)c(O)c1)c1ccccc1,inactive
3,O=C(O)/C=C\C(=O)O,inactive
4,CCCCC1C(=O)N(c2ccccc2)N(c2ccc(O)cc2)C1=O (stereo not given),inactive
5,CC(=O)SCC(CC(=O)c1ccc(C)cc1)C(=O)O (stereo not given),inactive
6,CN1CC(=O)N/C1=N/C(=O)Nc1cccc(Cl)c1,inactive
7,Nc1cc(-c2ccncc2)c[nH]c1=O,inactive
8,CCOC(=O)c1ccccc1O,inactive
9,c1ccc2sc(SN3CCOCC3)nc2c1,inactive
10,O=c1[nH]c2ccccc2n1CCCN1CCN(C(c2ccccc2)c2ccccc2)CC1,inactive
11,COC(=O)c1nc(Cl)c(Cl)nc1N,8.41 µM (active)
12,CCCCCCOc1ccccc1C(N)=O,inactive
13,COc1cccc2c1C(=O)c1c(O)c3c(c(O)c1C2=O)C[C@@](O)(C(=O)CO)C[C@@H]3O[C@H]1C[C@H](N)[C@H](O[C@@H]2CCCCO2)[C@H](C)O1,7.5 µM (active)
14,Nc1c(CC(=O)O)cccc1C(=O)c1ccc(Br)cc1,inactive
15,O=C(OCc1ccccc1)c1ccccc1,inactive
16,Nc1ccc(O)c(C(=O)O)c1,inactive
17,Clc1ccccc1-c1nc(-c2ccncc2)no1,inactive
18,CC(C)OC(=O)c1cc(C(=O)OC(C)C)cc([N+](=O)[O-])c1,inactive
19,Cc1c(C(=O)O)c(O)cc2c1C(=O)c1c(O)c([C@@H]3O[C@H](CO)[C@@H](O)[C@H](O)[C@H]3O)c(O)c(O)c1C2=O,inactive
20,CO[C@@]1(NC(=O)Cc2cccs2)C(=O)N2C(C(=O)O)=C(COC(N)=O)CS[C@@H]21,inactive

row,SMILES,Potency
1,CC(N)C(=O)OC(C)(C)Cc1ccc(Cl)cc1 (stereo not given),inactive
2,CN(C)[C@@H]1C(=O)C(C(=O)NCN2CCCC2)=C(O)[C@@]2(O)C(=O)C3=C(O)c4c(O)cccc4[C@@](C)(O)C3C[C@@H]12 (stereo not given in full),inactive
3,C/C(=N\O)c1ccc(OCC(=O)N2CCCCC2)cc1,inactive
4,Cc1c(Nc2ncccc2C(=O)O)cccc1C(F)(F)F,inactive
5,O=C1CN(/N=C/c2ccc([N+](=O)[O-])o2)C(=O)N1,inactive
6,CC(=O)c1ccc(OCC(=O)N2CCCCC2)cc1,inactive
7,Cc1nc2ccccc2n1Cc1ccc(Cl)cc1,inactive
8,CCCCCCCCCCCCOCCO,inactive
9,O=C(O)Cc1ccc(-c2ccccc2)cc1,inactive
10,CCCCCCCCCCCCCCCC(=O)OC(C)C,inactive
11,CCCC(=O)OC[C@@H](OC(=O)CCC)[C@@H](OC(=O)CCC)[C@H](Cn1c2nc(=O)[nH]c(=O)c-2nc2cc(C)c(C)cc21)OC(=O)CCC,inactive
12,Cc1cc(O)c2ccccc2c1O,inactive
13,O=C(/C=C/c1ccccc1)NCCO,inactive
14,COc1ccc(-c2cc(=S)ss2)cc1,inactive
15,Cc1ccc(C(=O)c2ccc(CC(=O)O)n2C)cc1,inactive
16,CCOc1ccc2nc(S(N)(=O)=O)sc2c1,inactive
17,Nc1ccc(O)c([N+](=O)[O-])c1,inactive
18,[O-][n+]1ccccc1SSc1cccc[n+]1[O-],0.146 µM (active)
19,COc1ccnc2c1CCCCC2S(=O)c1nc2ccccc2[nH]1 (stereo not given),inactive
20,Cc1c(N)c(=O)n(-c2ccccc2)n1C,inactive
